Several values for one entry are separate records, joined by “and”; a condition that tells them apart may be missing. Equal entries are not always repeated. Inconclusive results are not listed. The source holds several records for some structures; these can differ, active in one and inactive in another. Activity calls are given as the source filed them. Rule for the calls: active = hit-call score of the fitted dose curve at least 0.9, where 1 is the maximum; inconclusive = response in the unintended direction; inactive = score below 0.9.
Experiments:
[1] = biological target: Retinoic acid receptor alpha (Homo sapiens) (UniProt P10276); assay: NVS_NR_hRAR_Antagonist: NovaScreen (NVS) Nuclear Receptor Binding Assay for human Retinoic Acid Alpha Receptor Antagonism (RAR) (AID 2283358)
In short: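 TR-FRET, cell-free, antagonist format; 2 h incubation after dosing; DMSO = baseline; signal loss fitted; 25 uM duplicate primary, then conc. series.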

[2] = biological target: PGR (gene 5241) (UniProt P06401); assay: NVS_NR_hPR: NovaScreen (NVS) Nuclear Receptor Binding Assay for human Progestron Receptor (PR) (AID 2283360);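 note: active means loss of bound radioligand signal versus DMSO baseline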
Sequence of PGR (gene 5241) (P06401 whole entry, looked up): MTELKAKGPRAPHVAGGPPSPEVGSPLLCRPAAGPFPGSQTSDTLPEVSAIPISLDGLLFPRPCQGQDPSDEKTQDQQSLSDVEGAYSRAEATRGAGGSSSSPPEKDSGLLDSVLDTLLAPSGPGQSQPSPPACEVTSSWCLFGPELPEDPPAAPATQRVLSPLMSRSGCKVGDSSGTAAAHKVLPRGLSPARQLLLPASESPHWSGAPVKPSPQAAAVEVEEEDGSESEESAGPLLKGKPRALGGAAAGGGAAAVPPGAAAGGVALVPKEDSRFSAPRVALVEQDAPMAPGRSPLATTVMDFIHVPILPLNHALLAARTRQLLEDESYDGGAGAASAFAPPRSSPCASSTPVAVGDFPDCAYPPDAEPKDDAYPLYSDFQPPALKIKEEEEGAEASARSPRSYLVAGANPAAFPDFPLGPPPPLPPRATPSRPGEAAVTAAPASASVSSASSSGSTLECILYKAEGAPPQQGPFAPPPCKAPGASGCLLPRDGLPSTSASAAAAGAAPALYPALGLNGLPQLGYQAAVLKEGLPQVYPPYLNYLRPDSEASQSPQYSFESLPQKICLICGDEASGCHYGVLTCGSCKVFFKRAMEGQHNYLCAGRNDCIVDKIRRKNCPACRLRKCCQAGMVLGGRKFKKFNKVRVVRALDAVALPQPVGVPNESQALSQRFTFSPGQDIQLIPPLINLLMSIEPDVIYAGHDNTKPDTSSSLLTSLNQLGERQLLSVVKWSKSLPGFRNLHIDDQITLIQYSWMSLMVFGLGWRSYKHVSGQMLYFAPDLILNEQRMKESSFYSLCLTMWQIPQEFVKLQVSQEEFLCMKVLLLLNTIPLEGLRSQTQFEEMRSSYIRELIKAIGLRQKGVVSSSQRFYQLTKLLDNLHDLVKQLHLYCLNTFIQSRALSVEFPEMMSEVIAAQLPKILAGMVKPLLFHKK
In short: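 Cell-free radioligand binding using receptor protein extracted from T47D cells, read by scintillation counting 18 hours after dosing. Loss of signal relative to DMSO baseline indicates displacement; primary screen single concentration 25 uM in duplicate, actives followed in concentration series.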

[3] = biological target: Estrogen receptor beta (Homo sapiens) (UniProt Q92731); assay: OT_ER_ERbERb_0480: Odyssey Thera (OT) 8-hour HEK293T Protein-Complementation Assay for Estrogen Receptor-beta/-beta Homodimer (AID 2283357);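 note: active means signal gain over DMSO baseline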
Sequence of Estrogen receptor beta (Homo sapiens) (Q92731 whole entry, looked up, the tested form may be a part): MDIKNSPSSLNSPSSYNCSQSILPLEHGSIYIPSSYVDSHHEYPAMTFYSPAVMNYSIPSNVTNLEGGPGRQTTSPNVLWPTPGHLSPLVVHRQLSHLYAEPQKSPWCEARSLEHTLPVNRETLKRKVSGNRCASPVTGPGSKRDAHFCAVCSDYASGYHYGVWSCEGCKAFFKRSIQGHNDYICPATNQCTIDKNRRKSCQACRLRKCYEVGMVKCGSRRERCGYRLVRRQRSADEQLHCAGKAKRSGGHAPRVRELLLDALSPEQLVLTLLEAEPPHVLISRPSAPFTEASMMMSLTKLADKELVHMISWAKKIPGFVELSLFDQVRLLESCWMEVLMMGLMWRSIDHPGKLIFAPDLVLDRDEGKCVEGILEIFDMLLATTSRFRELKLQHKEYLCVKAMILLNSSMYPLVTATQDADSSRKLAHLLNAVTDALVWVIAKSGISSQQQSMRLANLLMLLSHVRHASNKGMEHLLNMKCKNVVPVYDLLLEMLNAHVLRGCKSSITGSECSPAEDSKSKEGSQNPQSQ
In short: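 Cells (HEK293T, stable ER-beta LBD PCA pair) are treated 8 hours, fixed and Draq5-stained; signal is fluorescence intensity increase relative to vehicle, fitted in the gain direction.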

[4] = biological target: human Peroxisome Proliferator-activated Receptor alpha (PPARa), PPARA (gene 5465) (UniProt Q07869); assay: NVS_NR_hPPARa: NovaScreen (NVS) Nuclear Receptor Binding Assay for human Peroxisome Proliferator-activated Receptor alpha (PPARa) (AID 2283359);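 note: activity means loss of TR-FRET signal versus DMSO baseline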
Sequence of human Peroxisome Proliferator-activated Receptor alpha (PPARa), PPARA (gene 5465) (Q07869 whole entry, looked up): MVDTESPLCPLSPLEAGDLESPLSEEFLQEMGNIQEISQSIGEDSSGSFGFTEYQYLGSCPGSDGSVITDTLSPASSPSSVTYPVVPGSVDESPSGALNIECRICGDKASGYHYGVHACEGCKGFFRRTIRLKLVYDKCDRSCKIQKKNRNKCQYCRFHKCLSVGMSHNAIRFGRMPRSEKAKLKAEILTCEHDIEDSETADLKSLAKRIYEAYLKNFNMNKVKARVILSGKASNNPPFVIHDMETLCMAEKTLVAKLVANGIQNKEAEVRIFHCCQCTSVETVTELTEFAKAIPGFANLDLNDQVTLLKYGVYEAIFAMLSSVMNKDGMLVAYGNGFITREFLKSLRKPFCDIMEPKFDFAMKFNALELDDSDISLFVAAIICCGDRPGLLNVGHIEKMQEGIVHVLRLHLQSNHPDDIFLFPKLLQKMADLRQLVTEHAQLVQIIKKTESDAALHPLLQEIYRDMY
In short: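 Chemicals were first screened in duplicate at 25 uM, and active ones were retested across concentration series. Binding was monitored by TR-FRET one hour after dosing, with decreased signal against DMSO counted as activity.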

[5] = biological target: Nuclear receptor subfamily 1 group I member 2 (Homo sapiens) (UniProt O75469); assay: NVS_NR_hPXR: NovaScreen (NVS) Nuclear Receptor Binding Assay for human Pregnane X Receptor (PXR) (AID 2283365);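 note: a drop in FRET signal versus DMSO baseline means the compound binds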
Sequence of Nuclear receptor subfamily 1 group I member 2 (Homo sapiens) (O75469 whole entry, looked up): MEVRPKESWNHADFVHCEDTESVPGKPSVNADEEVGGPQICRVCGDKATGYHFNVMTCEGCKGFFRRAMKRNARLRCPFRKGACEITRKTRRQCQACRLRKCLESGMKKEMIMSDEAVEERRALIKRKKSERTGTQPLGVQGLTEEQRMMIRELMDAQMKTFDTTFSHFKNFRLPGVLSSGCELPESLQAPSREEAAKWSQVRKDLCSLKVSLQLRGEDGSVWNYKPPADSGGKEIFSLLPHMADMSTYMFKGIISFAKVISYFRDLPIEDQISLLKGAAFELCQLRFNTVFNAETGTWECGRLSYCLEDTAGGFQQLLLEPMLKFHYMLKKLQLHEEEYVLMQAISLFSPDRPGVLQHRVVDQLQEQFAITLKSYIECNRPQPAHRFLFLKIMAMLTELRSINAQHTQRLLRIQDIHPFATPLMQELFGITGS
In short: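 Cell-free TR-FRET binding assay with extracted human PXR protein, read 2 h after dosing. Primary screen run in duplicate at 25 uM, actives followed in concentration series; loss of signal fitted against DMSO baseline.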

[6] = biological target: Glucocorticoid receptor (Homo sapiens) (UniProt P04150); assay: NVS_NR_hGR: NovaScreen (NVS) Nuclear Receptor Binding Assay for human Glucocorticoid Receptor (GR) (AID 2283363);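 for AC50: activity is loss of specific radioligand binding signal relative to DMSO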
Sequence of Glucocorticoid receptor (Homo sapiens) (P04150 whole entry, looked up): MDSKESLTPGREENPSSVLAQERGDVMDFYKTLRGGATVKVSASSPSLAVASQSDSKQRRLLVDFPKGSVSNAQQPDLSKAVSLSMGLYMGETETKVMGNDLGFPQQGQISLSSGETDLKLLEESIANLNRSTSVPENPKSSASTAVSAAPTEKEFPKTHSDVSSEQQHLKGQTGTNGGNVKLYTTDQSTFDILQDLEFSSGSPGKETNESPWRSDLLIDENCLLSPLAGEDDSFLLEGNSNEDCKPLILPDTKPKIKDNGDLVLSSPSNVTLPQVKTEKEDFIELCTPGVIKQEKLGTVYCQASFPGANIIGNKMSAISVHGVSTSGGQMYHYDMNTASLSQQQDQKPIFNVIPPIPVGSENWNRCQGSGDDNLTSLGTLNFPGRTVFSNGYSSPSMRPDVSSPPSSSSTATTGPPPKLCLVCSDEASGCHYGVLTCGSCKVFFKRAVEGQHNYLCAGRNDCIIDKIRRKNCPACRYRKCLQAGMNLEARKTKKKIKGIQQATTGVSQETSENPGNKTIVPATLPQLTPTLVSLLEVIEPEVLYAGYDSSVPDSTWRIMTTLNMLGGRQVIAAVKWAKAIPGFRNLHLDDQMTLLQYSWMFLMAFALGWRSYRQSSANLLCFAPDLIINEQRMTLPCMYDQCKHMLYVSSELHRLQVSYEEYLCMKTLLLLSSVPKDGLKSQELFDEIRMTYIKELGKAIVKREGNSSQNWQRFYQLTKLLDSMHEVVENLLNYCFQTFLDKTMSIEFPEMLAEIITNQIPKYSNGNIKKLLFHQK
In short: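 Competitive displacement of a labelled ligand was measured on cell-free receptor preparations after 16 h exposure. Initial testing used 25 uM in duplicate with plate controls; confirmed actives went into concentration series.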

[7] = biological target: rat Androgen Receptor (AR), Ar (gene 24208) (UniProt P15207); assay: NVS_NR_rAR: NovaScreen (NVS) Nuclear Receptor Binding Assay for rat Androgen Receptor (AR) (AID 2283366)
Sequence of rat Androgen Receptor (AR), Ar (gene 24208) (P15207 whole entry, looked up): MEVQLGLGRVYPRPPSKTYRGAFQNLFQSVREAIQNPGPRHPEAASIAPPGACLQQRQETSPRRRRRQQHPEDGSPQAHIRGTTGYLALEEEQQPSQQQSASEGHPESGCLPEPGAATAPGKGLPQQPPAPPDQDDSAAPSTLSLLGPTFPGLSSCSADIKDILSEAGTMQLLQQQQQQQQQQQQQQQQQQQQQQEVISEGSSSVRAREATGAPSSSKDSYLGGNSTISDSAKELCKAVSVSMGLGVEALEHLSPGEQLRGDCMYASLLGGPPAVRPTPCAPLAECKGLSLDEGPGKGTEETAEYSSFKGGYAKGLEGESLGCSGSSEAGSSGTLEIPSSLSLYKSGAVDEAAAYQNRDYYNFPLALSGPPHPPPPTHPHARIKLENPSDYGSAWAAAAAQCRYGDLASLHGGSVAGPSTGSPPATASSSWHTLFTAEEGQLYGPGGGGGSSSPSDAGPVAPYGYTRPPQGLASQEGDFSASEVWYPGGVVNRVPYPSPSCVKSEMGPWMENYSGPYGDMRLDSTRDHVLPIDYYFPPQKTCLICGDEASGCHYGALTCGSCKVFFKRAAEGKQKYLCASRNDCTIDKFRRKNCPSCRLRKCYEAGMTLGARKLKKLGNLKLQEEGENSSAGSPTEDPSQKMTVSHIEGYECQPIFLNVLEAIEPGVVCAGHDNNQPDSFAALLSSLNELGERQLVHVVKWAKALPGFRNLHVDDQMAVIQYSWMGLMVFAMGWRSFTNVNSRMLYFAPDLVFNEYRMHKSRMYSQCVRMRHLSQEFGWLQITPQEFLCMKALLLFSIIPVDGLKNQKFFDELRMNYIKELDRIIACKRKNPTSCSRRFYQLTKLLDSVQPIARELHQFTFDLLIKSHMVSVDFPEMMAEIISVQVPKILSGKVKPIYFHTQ
In short: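 Cell-free radioligand binding on extracts of prostate from testosterone-pretreated rats, read by filter-based scintillation counting 18 h after dosing. Loss of bound signal fitted positively versus DMSO; primary screen in duplicate at 25 uM, actives followed up in concentration series.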

[8] = biological target: Retinoic acid receptor alpha (Homo sapiens) (UniProt P10276); assay: NVS_NR_hRARa_Agonist: NovaScreen (NVS) Nuclear Receptor Binding Assay for human Retinoic Acid Alpha Receptor Agonism (RAR) (AID 2283361)
Procedure: NVS_NR_hRARa_Agonist is a biochemical, single-readout assay that uses extracted gene-proteins in a cell-free assay. Measurements were taken 2 hours after chemical dosing in a 384-well plate.NVS_NR_hRARa_Agonist is one of one assay component(s) measured or calculated from the NVS_NR_hRARa_Agonist assay. It is designed to make measurements of fluorescent resonance energy transfer, a form of binding reporter, as detected with fluorescent resonance energy transfer signals by Time-Resolved Fluorescence Resonance Energy Transfer (TR-FRET) technology.Data from the assay component NVS_NR_hRARa_Agonist was analyzed into 1 assay endpoint. This assay endpoint, NVS_NR_hRARa_Agonist, was analyzed in the positive analysis fitting direction relative to DMSO as the negative control and baseline of activity. Using a type of binding reporter, gain-of-signal activity can be used to understand changes in the binding as they relate to the gene RARA. Furthermore, this assay endpoint can be referred to as a primary readout, because the performed assay has only produced 1 assay endpoint. To generalize the intended target to other relatable targets, this assay endpoint is annotated to the nuclear receptor intended target family, where the subfamily is non-steroidal. […]

[9] = biological target: Estrogen receptor (Homo sapiens) + Estrogen receptor beta (Homo sapiens) (UniProt P03372+Q92731); assay: OT_ER_ERaERb_1440: Odyssey Thera (OT) 24-hour HEK293T Protein-Complementation Assay for Estrogen Receptor-alpha/-beta Homodimer (AID 2283356);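 note: heteromer of ER alpha and ER beta binding domains; hits raise reporter fluorescence and both agonists and antagonists give an increase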
Sequence of Estrogen receptor (Homo sapiens) + Estrogen receptor beta (Homo sapiens) (P03372 whole entry, looked up, the tested form may be a part): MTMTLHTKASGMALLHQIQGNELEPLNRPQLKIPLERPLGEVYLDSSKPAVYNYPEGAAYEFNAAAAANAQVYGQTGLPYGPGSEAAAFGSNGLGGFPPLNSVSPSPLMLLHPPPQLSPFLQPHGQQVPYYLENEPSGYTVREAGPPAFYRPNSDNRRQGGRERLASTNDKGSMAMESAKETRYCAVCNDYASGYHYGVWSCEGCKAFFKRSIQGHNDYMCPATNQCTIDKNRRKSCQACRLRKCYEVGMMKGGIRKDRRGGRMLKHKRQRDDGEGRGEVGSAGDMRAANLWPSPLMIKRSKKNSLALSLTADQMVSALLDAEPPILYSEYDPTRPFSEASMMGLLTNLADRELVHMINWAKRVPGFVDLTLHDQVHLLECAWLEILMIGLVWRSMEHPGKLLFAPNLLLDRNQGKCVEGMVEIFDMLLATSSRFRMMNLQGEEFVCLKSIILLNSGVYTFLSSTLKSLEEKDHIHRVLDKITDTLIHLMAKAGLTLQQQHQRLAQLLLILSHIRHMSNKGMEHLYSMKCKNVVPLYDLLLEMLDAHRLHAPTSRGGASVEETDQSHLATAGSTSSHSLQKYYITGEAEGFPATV
Sequence of Estrogen receptor (Homo sapiens) + Estrogen receptor beta (Homo sapiens) (Q92731 whole entry, looked up, the tested form may be a part): as the sequence (Q92731 whole entry, looked up, the tested form may be a part) above
In short: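 HEK293T stably expressing a PCA of ER alpha LBD (aa 310-547) and ER beta LBD (aa 263-489). After 24 h compound exposure, mean fluorescence intensity in nucleus (agonists) or nucleus and cytoplasm (antagonists) measured by laser scanning cytometry versus vehicle.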

[10] = biological target: human Thyroid Receptor Alpha (TRa), THRA (gene 7067) (UniProt P10827); assay: NVS_NR_hTRa_Antagonist: NovaScreen (NVS) Nuclear Receptor Binding Assay for human Thyroid Receptor Alpha Antagonism (TRa) (AID 2283362)
In short: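 Cell-free AlphaLISA chemiluminescent binding read 1 h after dosing, antagonist mode; signal loss versus DMSO baseline. Primary screen in duplicate at 25 uM, then concentration series for actives.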

Compound: Clc1ccc(COC(Cn2ccnc2)c2ccc(Cl)cc2Cl)cc1 (configuration not stated)
- AC50 [1]: 16.2 µM (active)

Compound: C=C(C)C(=O)[O][Sn]([CH2]CCC)([CH2]CCC)[CH2]CCC
- AC50 [2]: 3.42 µM (active)

Compound: Oc1ccc(-c2ccccc2)cc1
- AC50 [3]: 12.7 µM (active)
- outcome [4]: inactive
- AC50 [2]: 43.2 µM (active)

Compound: CCC[CH2][Sn]([CH2]CCC)([CH2]CCC)[O]C(=O)c1ccccc1
- AC50 [5]: 14.6 µM (active)

Compound: CC(C)(OO)c1ccccc1
- outcome [6]: inactive

Compound: Nc1cccc2ccccc12
- outcome [2]: inactive

Compound: O=C(Nc1ccc2[nH]ccc2c1)c1cc2cc(F)ccc2n1Cc1cccc(F)c1
- outcome [5]: inactive

Compound: C=CC(=O)N(C)C
- outcome [2]: inactive

Compound: CC1(C)CCC(Cc2ccc(Cl)cc2)C1(O)Cn1cncn1 (configuration not stated)
- outcome [5]: inactive

Compound: CC(C)(C)CC(C)(C)c1ccc(O)cc1
- AC50 [3]: 817 nM (active) and 676 nM (active) and 702 nM (active)
- AC50 [2]: 10.8 µM (active)
- AC50 [6]: 4.67 µM (active) and 15.9 µM (active) and 7.33 µM (active)
- outcome [7]: inactive

Compound: C[C@]12CCC(=O)C[C@@H]1CC[C@@H]1[C@@H]2CC[C@]2(C)[C@@H](O)CC[C@@H]12
- AC50 [3]: 6.23 µM (active) and 10.7 µM (active) and 5.44 µM (active)
- outcome [3]: inactive
- AC50 [2]: 0.366 µM (active)
- outcome [5]: inactive

Compound: CC(=O)C=C(C)C
- outcome [4]: inactive

Compound: N#CCCO
- outcome [7]: inactive

Compound: C=CCc1ccc(OC)cc1
- outcome [3]: inactive
- outcome [4]: inactive

Compound: COc1cc(-c2ccc(N)c(OC)c2)ccc1N
- AC50 [4]: 14.1 µM (active)
- outcome [4]: inactive
- outcome [8]: inactive

Compound: Nc1ccc(-c2ccc(N)c(Cl)c2)cc1Cl
- AC50 [2]: 41.1 µM (active)

Compound: C[C@@H]1C[C@@H]([C@H](O)CC2CC(=O)NC(=O)C2)C(=O)[C@@H](C)C1
- outcome [3]: inactive
- outcome [5]: inactive

Compound: CC12CC1(C)C(=O)N(c1cc(Cl)cc(Cl)c1)C2=O (configuration not stated)
- outcome [3]: inactive
- outcome [5]: inactive
- outcome [7]: inactive

Compound: [O-][Cl+2]([O-])O
- outcome [9]: inactive
- outcome [5]: inactive

Compound: O=[N+]([O-])c1ccc(O)c([N+](=O)[O-])c1
- outcome [9]: inactive
- outcome [7]: inactive

Compound: ClC1(Cl)C2(Cl)C3(Cl)C4(Cl)C(Cl)(Cl)C5(Cl)C3(Cl)C1(Cl)C5(Cl)C24Cl (configuration not stated)
- outcome [8]: inactive

Compound: N#CCc1ccc(Cl)cc1
- outcome [2]: inactive

Compound: COP(=O)(OC)O/C(=C\Cl)c1cc(Cl)c(Cl)cc1Cl
- outcome [4]: inactive
- AC50 [5]: 25 µM (active)

Compound: Cc1ccccc1N
- outcome [5]: inactive

Compound: CCCCCCCCSC(=O)Oc1cc(Cl)nnc1-c1ccccc1
- outcome [4]: inactive

Compound: O=c1[nH]c(=O)[nH]c(=O)[nH]1
- outcome [3]: inactive

Compound: Oc1cccc2cccnc12
- outcome [3]: inactive
- AC50 [10]: 5.52 µM (active)
- outcome [5]: inactive

Compound: Cc1ccccc1C(=O)Nc1cccc(OC(C)C)c1
- outcome [9]: inactive
- AC50 [5]: 7.03 µM (active)

Compound: CC(C)(c1ccc(OCC2CO2)cc1)c1ccc(OCC2CO2)cc1 (configuration not stated)
- outcome [3]: inactive
- outcome [1]: inactive
- outcome [6]: inactive

Compound: O=C1C2(Cl)C3(Cl)C4(Cl)C(Cl)(Cl)C5(Cl)C3(Cl)C1(Cl)C5(Cl)C24Cl (configuration not stated)
- outcome [4]: inactive
- outcome [10]: inactive
- AC50 [6]: 841 nM (active) and 992 nM (active) and 186 nM (active)
- outcome [5]: inactive
- outcome [7]: inactive

Compound: O=C(O)C(F)(F)C(F)(F)C(F)(F)C(F)(F)C(F)(F)C(F)(F)F
- outcome [3]: inactive
- outcome [4]: inactive

Compound: CCN(CC)C(=O)Cl
- outcome [7]: inactive

Compound: CCCCCCCCc1ccc(O)cc1
- AC50 [3]: 12.2 µM (active)
- outcome [4]: inactive

Compound: C1CCC(NC2CCCCC2)CC1
- outcome [5]: inactive

Compound: C[C@]12CC[C@H](O)CC1=CC[C@@H]1[C@@H]2CC[C@]2(C)C(=O)CC[C@@H]12
- AC50 [3]: 3.91 µM (active)
- outcome [5]: inactive

Compound: CN(C)N=O
- outcome [3]: inactive

Compound: O=C(O)C(F)(F)C(F)(F)C(F)(F)C(F)(F)C(F)(F)C(F)(F)C(F)(F)C(F)(F)C(F)(F)C(F)(F)F
- outcome [3]: inactive

Compound: COC[C@H](C)N(C(=O)CCl)c1c(C)csc1C
- AC50 [2]: 8.39 µM (active)
